32 compounds from PubChem BioAssay (EPA / NIEHS) can be followed below.

Usually AC50 stands for the concentration at which the activity in the assay is half-maximal.

Each structure is given as a SMILES string. Results filed as inconclusive are left out. Calls of active or inactive are those of the source. Rule for the calls: active = hit-call score of the fitted dose curve at least 0.9, where 1 is the maximum; inconclusive = response in the unintended direction; inactive = score below 0.9.

Chain of human Adenosine A2a Receptor (AdoRA2a), ADORA2A (gene 135) (P29274 whole entry, looked up): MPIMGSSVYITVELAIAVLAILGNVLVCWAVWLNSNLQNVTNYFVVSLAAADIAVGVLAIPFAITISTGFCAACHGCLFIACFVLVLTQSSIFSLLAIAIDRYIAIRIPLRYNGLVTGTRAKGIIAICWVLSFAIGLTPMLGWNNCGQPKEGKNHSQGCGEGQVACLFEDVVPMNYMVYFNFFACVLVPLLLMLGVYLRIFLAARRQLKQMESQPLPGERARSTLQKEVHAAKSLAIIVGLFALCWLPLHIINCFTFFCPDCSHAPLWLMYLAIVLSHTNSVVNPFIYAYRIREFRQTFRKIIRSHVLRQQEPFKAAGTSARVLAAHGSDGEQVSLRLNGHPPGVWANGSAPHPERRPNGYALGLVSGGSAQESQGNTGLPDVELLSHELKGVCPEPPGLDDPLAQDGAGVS
Chain of D(1A) dopamine receptor (Homo sapiens) (P21728 whole entry, looked up): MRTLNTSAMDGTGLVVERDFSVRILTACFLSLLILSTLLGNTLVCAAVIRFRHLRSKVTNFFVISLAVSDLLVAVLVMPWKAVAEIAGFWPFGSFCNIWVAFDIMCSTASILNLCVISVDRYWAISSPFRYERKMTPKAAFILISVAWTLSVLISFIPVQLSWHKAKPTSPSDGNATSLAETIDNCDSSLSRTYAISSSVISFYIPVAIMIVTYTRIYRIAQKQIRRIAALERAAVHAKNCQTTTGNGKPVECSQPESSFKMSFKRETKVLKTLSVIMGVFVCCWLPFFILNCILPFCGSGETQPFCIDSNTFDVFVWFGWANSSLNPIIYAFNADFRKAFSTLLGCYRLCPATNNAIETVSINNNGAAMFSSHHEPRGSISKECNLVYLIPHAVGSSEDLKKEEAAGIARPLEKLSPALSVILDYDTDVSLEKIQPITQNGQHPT
Chain of human Opioid Receptor Mu (Opiate Mu), OPRM1 (gene 4988) (P35372 whole entry, looked up): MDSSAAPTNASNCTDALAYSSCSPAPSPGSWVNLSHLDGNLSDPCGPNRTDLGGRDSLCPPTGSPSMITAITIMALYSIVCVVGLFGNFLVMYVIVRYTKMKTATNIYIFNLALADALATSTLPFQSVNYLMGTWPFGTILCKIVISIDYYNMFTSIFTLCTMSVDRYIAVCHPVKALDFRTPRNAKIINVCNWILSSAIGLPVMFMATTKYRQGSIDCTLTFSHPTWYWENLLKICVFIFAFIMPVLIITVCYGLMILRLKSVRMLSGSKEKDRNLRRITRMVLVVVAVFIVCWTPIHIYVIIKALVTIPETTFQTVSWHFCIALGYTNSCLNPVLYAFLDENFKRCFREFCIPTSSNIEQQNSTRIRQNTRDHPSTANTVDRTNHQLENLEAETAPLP

For the first assay, the target named is human Adenosine A1 Receptor (AdoRA1), ADORA1 (gene 134) (UniProt P30542). As to the kind of experiment: NVS_GPCR_hAdoRA1: NovaScreen (NVS) G Protein-Coupled Receptor Assay for human Adenosine A1 Receptor (AdoRA1) (AID 2283254). In outline: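 Hum. cortical membranes + radioligand, cmpd 1 h; filtration, scintillation count. Readout = decrease vs DMSO. Primary 25 uM dup; hits → conc. series.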
Chain of human Adenosine A1 Receptor (AdoRA1), ADORA1 (gene 134) (P30542 whole entry, looked up): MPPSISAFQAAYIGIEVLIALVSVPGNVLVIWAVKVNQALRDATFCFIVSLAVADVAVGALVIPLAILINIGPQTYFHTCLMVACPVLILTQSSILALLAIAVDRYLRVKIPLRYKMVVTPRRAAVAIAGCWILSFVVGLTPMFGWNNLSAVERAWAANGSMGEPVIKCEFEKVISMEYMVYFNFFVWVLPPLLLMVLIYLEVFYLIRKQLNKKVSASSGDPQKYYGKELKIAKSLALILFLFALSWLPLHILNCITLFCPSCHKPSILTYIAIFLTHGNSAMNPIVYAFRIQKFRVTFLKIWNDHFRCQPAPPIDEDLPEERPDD
For `Oc1ccc(/C=C/c2cc(O)cc(O)c2)cc1`, the compound was called inactive.

Consider `Nc1nc(N)nc(-c2ccccc2)n1`, for which the concentration at half-maximal activity (AC50) was 6.11 µM (active).

On to `CCCCCCCCCCCCCc1ccccc1`, for which the compound was classed as inactive.

The next assay addresses human Adenosine A2a Receptor (AdoRA2a), ADORA2A (gene 135) (UniProt P29274). As to the kind of experiment: NVS_GPCR_hAdoRA2a: NovaScreen (NVS) G Protein-Coupled Receptor Assay for human Adenosine A2a Receptor (AdoRA2a) (AID 2283256). The method, boiled down:
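Compounds screened in duplicate at 25 uM, with actives followed up in concentration series, for displacement of a radioligand from HEK293-derived receptor protein. Bound counts read by filter scintillation at 1.5 hours, DMSO as baseline.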
For the compound `Oc1ccc(/C=C/c2cc(O)cc(O)c2)cc1`, the AC50 is 17.9 µM (active).

Consider `Cn1ccnc1`, for which the compound was called inactive.

Take `Cc1c[nH]c(=O)[nH]c1=O`: the compound was classed as inactive.

With `Nc1nc(N)nc(-c2ccccc2)n1`, the AC50 was 3.01 µM (active).

As for `c1ccc(-c2nc3ccccc3[nH]2)cc1`, the call was inactive.

The target of the next assay is D(1A) dopamine receptor (Homo sapiens) (UniProt P21728). Description: NVS_GPCR_hDRD1: NovaScreen (NVS) G Protein-Coupled Receptor Assay for human Dopamine Receptor D1 (DRD1) (AID 2283269). The method, boiled down:
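HEK293-derived receptor preparation; radioligand competitive displacement; 1 h; filtration + scintillation counting. DMSO = negative control/baseline. Primary: 25 uM, duplicate; secondary: concentration–response for actives.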
On to `Cc1cc(C)c(C=O)c(C)c1`, for which the compound was called inactive.

Consider `[Cl][Sc]([Cl])[Cl]`, for which the result was inactive.

For the compound `Cc1cc(C)n(CO)n1`, the result was inactive.

On to `Oc1ccc(/C=C/c2cc(O)cc(O)c2)cc1`, for which the half-maximal activity concentration (AC50) was 25 µM (active).

Turning to `COC(=O)C=Cc1ccccc1`, the call was inactive.

In the case of `CC(C)CCOCc1ccccc1`, the result was inactive.

As for `CCC(C)C(=O)OC` (centres undefined), the AC50 is 18.1 µM (active).

In the case of `C=C(C)C(=O)OCCCCCCCCCCCC`, the outcome was inactive.

Take `CC/C=C\C/C=C\C/C=C\CCCCCCCC(=O)OC`: the AC50 was 14 µM (active).

Turning to `CC(c1cc(C(C)(C)C)cc(C(C)(C)C)c1O)c1cc(C(C)(C)C)cc(C(C)(C)C)c1O`, the outcome was inactive.

Turning to `CCCCCCCCCCCCCc1ccccc1`, the compound was classed as inactive.

Another assay deals with Muscarinic acetylcholine receptor M2 (Homo sapiens) (UniProt P08172). As to the kind of experiment: NVS_GPCR_hM2: NovaScreen (NVS) G Protein-Coupled Receptor Assay for human Muscarinic, M2 Receptor (AID 2283273). In outline: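 Radioligand competition binding, cell-free, receptor from CHO; 1 h incubation; scintillation detection. Primary testing at 25 uM in duplicate.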
Chain of Muscarinic acetylcholine receptor M2 (Homo sapiens) (P08172 whole entry, looked up): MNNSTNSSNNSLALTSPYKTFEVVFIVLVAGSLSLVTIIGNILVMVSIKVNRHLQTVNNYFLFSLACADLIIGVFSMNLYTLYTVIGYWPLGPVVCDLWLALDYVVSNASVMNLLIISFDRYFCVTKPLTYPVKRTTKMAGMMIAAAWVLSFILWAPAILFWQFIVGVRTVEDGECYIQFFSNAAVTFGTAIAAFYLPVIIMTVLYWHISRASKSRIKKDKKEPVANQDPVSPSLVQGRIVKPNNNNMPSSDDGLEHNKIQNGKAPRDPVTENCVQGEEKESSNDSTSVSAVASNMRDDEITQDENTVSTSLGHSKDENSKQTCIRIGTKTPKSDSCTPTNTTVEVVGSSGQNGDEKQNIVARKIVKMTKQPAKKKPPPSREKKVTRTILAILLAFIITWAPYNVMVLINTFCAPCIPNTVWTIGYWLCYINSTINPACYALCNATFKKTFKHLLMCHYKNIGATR
Take `CC(C)[N+](C)(CCOC(=O)C1c2ccccc2Oc2ccccc21)C(C)C`: the AC50 is 0.00229 µM (active).

For the compound `CCCCCCCCC(CO)CCCCCC` (centres undefined), the compound was classed as inactive.

For the compound `Cc1c(O)cccc1O`, the compound was classed as inactive.

Another assay deals with human Neurokinin, NK2 Receptor, TACR2 (gene 6865) (UniProt P21452). Description: NVS_GPCR_hNK2: NovaScreen (NVS) G Protein-Coupled Receptor Assay for human Neurokinin, NK2 Receptor (AID 2283278).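 Note: actives reduce bound radioligand signal relative to DMSO baseline.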 In outline: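 Filter-based scintillation counting measured radioligand bound to receptor extracted from CHO cells, 4 hours after compound addition. Chemicals screened first at 25 uM in duplicate, with actives retested in concentration series relative to DMSO.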
Chain of human Neurokinin, NK2 Receptor, TACR2 (gene 6865) (P21452 whole entry, looked up): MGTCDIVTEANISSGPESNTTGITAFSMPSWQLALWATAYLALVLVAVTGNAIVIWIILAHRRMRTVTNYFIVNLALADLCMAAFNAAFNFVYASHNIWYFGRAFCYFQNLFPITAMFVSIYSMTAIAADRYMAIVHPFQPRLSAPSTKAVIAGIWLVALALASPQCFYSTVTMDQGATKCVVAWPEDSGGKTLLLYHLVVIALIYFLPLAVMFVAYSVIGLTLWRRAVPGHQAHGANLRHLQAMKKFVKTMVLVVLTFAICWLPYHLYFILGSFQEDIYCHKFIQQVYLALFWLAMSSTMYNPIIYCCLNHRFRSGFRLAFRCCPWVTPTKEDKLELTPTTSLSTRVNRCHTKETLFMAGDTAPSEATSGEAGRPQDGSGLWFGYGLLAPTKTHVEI
Turning to `[Cl][Sc]([Cl])[Cl]`, the outcome was inactive.

Consider `Oc1ccc(/C=C/c2cc(O)cc(O)c2)cc1`, for which the half-maximal activity concentration (AC50) was 0.835 µM (active).

For the compound `CC(C)[N+](C)(CCOC(=O)C1c2ccccc2Oc2ccccc21)C(C)C`, the AC50 is 17.7 µM (active).

Regarding `CCOC(=O)/C=C\C(=O)OCC`, the result was inactive.

As for `c1ccc2sc(SSN3CCOCC3)nc2c1`, the AC50 was 3.65 µM (active).

The target in another assay is human Thromboxane A2 Receptor (TXA2), TBXA2R (gene 6915) (UniProt P21731). Description: NVS_GPCR_hTXA2: NovaScreen (NVS) G Protein-Coupled Receptor Assay for human Thromboxane A2 Receptor (TXA2) (AID 2283282).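 Note: actives reduce bound radioligand signal relative to DMSO baseline.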 The method, boiled down: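 Filter scintillation counting of bound radioligand, human platelet protein, 1 h exposure. Single-concentration duplicates (25 uM) first, concentration-response follow-up for actives. Binding loss scored against DMSO baseline.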
Chain of human Thromboxane A2 Receptor (TXA2), TBXA2R (gene 6915) (P21731 whole entry, looked up): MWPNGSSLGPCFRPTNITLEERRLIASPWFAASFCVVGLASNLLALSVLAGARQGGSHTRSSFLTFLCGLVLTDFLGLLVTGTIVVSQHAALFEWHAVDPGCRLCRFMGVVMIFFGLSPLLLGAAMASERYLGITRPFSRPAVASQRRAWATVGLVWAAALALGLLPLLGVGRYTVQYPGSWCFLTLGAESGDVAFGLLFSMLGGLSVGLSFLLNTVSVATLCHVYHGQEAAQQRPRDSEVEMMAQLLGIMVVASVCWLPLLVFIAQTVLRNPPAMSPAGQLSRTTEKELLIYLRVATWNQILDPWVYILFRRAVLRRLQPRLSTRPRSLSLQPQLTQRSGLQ
Turning to `CCC(C)c1ccccc1` (centres undefined), the AC50 was 2.46 µM (active).

As for `CC(C)=NNC(N)=S`, the compound was classed as inactive.

As for `Oc1c(Cl)cc(Cl)c(Cl)c1Cl`, the call was inactive.

Turning to `Oc1ccc(/C=C/c2cc(O)cc(O)c2)cc1`, the compound was called inactive.

For `CCCCC1C(=O)N(c2ccccc2)N(c2ccccc2)C1=O`, the compound was classed as inactive.

On to `Fc1ccc(Br)cc1`, for which the outcome was inactive.

Consider `CCCCCCC=O`, for which the result was inactive.

In the case of `CCOC(=O)C1=NN(c2ccc(Cl)cc2Cl)C(C)(C(=O)OCC)C1` (centres undefined), the compound was called inactive.

For `CCOC(=O)/C=C\C(=O)OCC`, the compound was called inactive.

In the case of `CC/C=C\C/C=C\C/C=C\CCCCCCCC(=O)OC`, the half-maximal activity concentration (AC50) was 2.66 µM (active).

With `Clc1cccnc1`, the compound was classed as inactive.

In the case of `c1ccc(-c2nc3ccccc3[nH]2)cc1`, the AC50 is 7.64 µM (active).

As to `CCc1cccc(C)c1N(C(=O)CS(=O)(=O)O)C(C)COC` (centres undefined), the outcome was inactive.

The next assay concerns the target human Opioid Receptor Mu (Opiate Mu), OPRM1 (gene 4988) (UniProt P35372). Description: NVS_GPCR_hOpiate_mu: NovaScreen (NVS) G Protein-Coupled Receptor Assay for human Opioid Receptor Mu (Opiate Mu) (AID 2283290).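 Note: hits lower bound tracer signal versus DMSO meaning displacement of the ligand.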 In outline: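 CHO-derived receptor protein, cell-free; radioligand displacement, filtration + scintillation counting, read at 2.5 h. DMSO = negative control/baseline. Primary: 25 uM single conc, duplicate; secondary: concentration series.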
As for `CC(C)CCCCCOC(=O)CS`, the AC50 is 39.8 µM (active).

Consider `CC1=C(O)C(=O)C(C)O1` (centres undefined), for which the result was inactive.

With `CC/C=C\C/C=C\C/C=C\CCCCCCCC(=O)OC`, the half-maximal activity concentration (AC50) is 16.1 µM (active).

Turning to `CC(C=O)c1ccccc1` (centres undefined), the result was inactive.
